# Laboratory results taken from PubChem BioAssay (NCATS).
# Records with an inconclusive call do not appear. Entries that show only a call come without a potency. The source made the active and inactive calls. Calls come from the whole dose curve; as a rule, active = well fitted inhibition curve with a large enough effect; inconclusive = small, poorly fitted or top-dose-only effect; inactive = no such curve, though single readings can be large or run the other way.
# Test: BET inhibitor-based combinations targeting novel dependencies in MECOM-rearranged (r) AML: UCSD-AML1 cell line (AID 2202235); note: nearly all actives have a fitted effect of over 40% in size
# Conditions: UCSD-AML1 AML cells viability, CellTiter-Glo, 48 h; series mostly up to 46 µM
# Description: Ecotropic viral insertion site 1 (EVI1) is located on chromosome 3q26.2 as part of the MECOM (MDS and EVI1 complex) locus. Under normal hematopoiesis, EVI1 is a regulator of hematopoietic stem cell maintenance and self-renewal and EVI1 levels decrease as the cells differentiate. In approximately 5-10% of de novo acute myeloid leukemia (AML) EVI1 is aberrantly expressed, including Chromosomal inv(3)(q21;q26.2) or t(3;3)(q21;q26.2) alterations (MECOM-r) that account for about 50% of AML with EVI1 overexpression 31. AMLs with high levels of EVI1 have a poor prognosis and an overall survival time averaging between 10-14 months. EVI1 overexpression confers resistance in leukemia cells, highlighting the need to develop new targeted therapies for EVI1 overexpressing AMLs. Here, we performed an unbiased chemical drug screening by evaluating the single agent activity of a collection of 2,480 oncology-focused, approved and investigational drugs (NCATS Mechanism Interrogation Plates, MIPE v5.0) against a panel of seven AML cell lines. These included four MECOM-r cell-lines (AML-191, AML-194, UCSD-AML1 and HNT-34) and three non-MECOM-r AMLs (MV4-11, OCI-AML3 and SET-2). Exploiting the mechanistic redundancy built in the library, we identified target-level sensitivities in MECOM-r AML cells and relative activity as compared to other AML subtypes.
# A collection of 2480 mechanistically annotated dugs (MIPE v5.0) was used to screen four 3q26.2 rearranged AML cell lines and three non-3q26.2 rearranged AML cell lines. This library purposely exploits redundancy by including multiple inhibitors of key onco-targets, while simultaneously encompassing mechanistic diversity, targeting more than 800 distinct mechanisms of action. Briefly, cells were seeded in 5 uL of growth media using a Multidrop Combi dispenser into 1536 well white polystyrene tissue culture treated plates (Corning) at a density of 500cells/well. For each cell-line, for each of the 2480 drugs in MIPE v5.0 library, an 11-point dose curve was generated via a 1536 pin-tool. Plates were incubated for 48 hr at standard incubator conditions, covered by a stainless steel gasketed lid to prevent evaporation. Cell viability was determined by luminescence based, Cell Titer Glo assay (Promega). In detail, 3 uL of Cell Titer Glo were added to each well and plates were incubated at room temperature for 15 min with a stainless-steel lid in place. Luminescence readings were taken using a Viewlux (PerkinElmer) with a 2 s exposure time per plate. Compound dose-response curves were normalized to DMSO and empty well controls on each plate. Quantitative drug activity data from dose-response curves was determined utilizing area Under the Curve (AUC) and Z-transformed AUC (Z-AUC, a mean-centering transformation applied to each individual cell-line screened).
# Potency is the fitted concentration of half-maximal effect.
row,SMILES,Potency
1,CCOC(=O)c1ccnc(CNCC(=O)N(CC)CCN(C)C)c1,inactive
2,COc1ccc2cc([C@H](C)C(=O)O)ccc2c1,inactive
3,NC(=O)c1cccc2[nH]c(-c3ccc([C@H]4CCCN4)cc3F)nc12,inactive
4,CCOc1cc(N2CCC(O)CC2)ccc1Nc1ncc2c(n1)N(C)c1ccccc1C(=O)N2C,8.33 µM (active)
5,COc1ccc(-c2c(-c3ccc(O)cc3O)n[nH]c2C)cc1,inactive
6,Clc1ccc(C(c2ccccc2Cl)C(Cl)Cl)cc1 (stereo not given),inactive
7,Cc1cnc(-c2cnc(NCCNc3ccc(C#N)cn3)nc2-c2ccc(Cl)cc2Cl)[nH]1,inactive
8,Nc1nc(OCc2ccccc2)c2[nH]cnc2n1,inactive
9,CN1c2cc(O)c(N=NC(N)=O)cc2CC1S(=O)(=O)O (stereo not given),inactive
10,Cc1ccc(C(=O)c2cc(O)c(O)c([N+](=O)[O-])c2)cc1,inactive
11,Cc1ncc(Cl)cc1NCc1ccc(C(=O)NC(CC2CCCC2)C(=O)NC2CC2)s1 (stereo not given),0.833 µM (active)
12,COc1ccc(C2(C#N)CCC(C(=O)O)CC2)cc1OC1CCCC1 (stereo not given),inactive
13,CNc1nccc(-c2cccnc2Oc2cc(C(=O)Nc3cccc(C(F)(F)F)c3)ccc2C)n1,6.61 µM (active)
14,CC1CCN(c2cc(N3CCN(C)CC3)ccc2NC(=O)c2cc(C#N)c[nH]2)CC1,20.9 µM (active)
15,NC(N)=NC(N)=NCCc1ccccc1,inactive
16,COC(=O)Nc1nc2ccc(C(=O)c3ccc(F)cc3)cc2[nH]1,0.468 µM (active)
17,COc1ccc(CCN(C)CCCC(C#N)(c2ccc(OC)c(OC)c2)C(C)C)cc1OC (stereo not given),16.6 µM (active)
18,O=C(Nc1ccc(Oc2ccnc3[nH]ccc23)c(F)c1)c1cccn(-c2ccc(F)cc2)c1=O,inactive
19,COc1ccc2c(OCc3nnc4ccc(-c5ccccc5)nn34)ccnc2c1,inactive
20,CNC(=O)c1ccc2c(C(=Nc3cccc(CN(C)C)c3)c3ccccc3)c(O)[nH]c2c1,inactive

row,SMILES,Potency
1,Nc1nccc(-c2ccc3noc(-c4ccc(Cl)cc4)c3c2)n1,20.9 µM (active)
2,N[C@H](CSC(c1ccccc1)(c1ccccc1)c1ccccc1)C(=O)O,inactive
3,CCCN[C@H]1CCc2nc(N)sc2C1,inactive
4,CC(C)Nc1cc(C(F)(F)F)cc2nc(NC(=O)c3cccnc3)nn12,inactive
5,NC(=O)c1ccc2nc(-c3ccc(Oc4ccc(Cl)cc4)cc3)[nH]c2c1,inactive
6,O=C(Nc1cc(Cl)cc2c1[nH]c1cnccc12)c1cccnc1,inactive
7,NC[C@H]1O[C@H](O[C@@H]2[C@@H](O)[C@@H](O[C@H]3O[C@H](CO)[C@@H](O)[C@H](N)[C@@H]3O)[C@H](N)C[C@@H]2N)[C@H](O)[C@@H](O)[C@H]1O,inactive
8,CC[C@@](C)(Nc1ccnc(-c2c[nH]c3ncccc23)n1)C(=O)NCC(F)(F)F,6.61 µM (active)
9,CC(=O)Oc1ccccc1C(=O)O,inactive
10,C[C@@H](c1ccc2nccn2c1)n1nnc2ncc(-c3cnn(C)c3)nc21,inactive
11,COc1cc2nc(-c3cc(F)ccc3O)nc(N[C@@H]3CNC[C@H]3C(C)(C)O)c2cc1OC,4.17 µM (active)
12,Cc1cc2nc3c(=O)[nH]c(=O)nc-3n(CC(O)C(O)C(O)CO)c2cc1C (stereo not given),inactive
13,COc1cc(N2CCC(N(C)C)CC2)ccc1Nc1ncc(Cl)c(Nc2ccccc2P(C)(C)=O)n1,2.63 µM (active)
14,C[C@]12CCC(=O)C=C1[C@@H]1C[C@@H]1[C@H]1[C@@H]3[C@@H]4C[C@@H]4[C@@]4(CCC(=O)O4)[C@@]3(C)CC[C@@H]12,inactive
15,COc1cc(N2CCC(N3CCN(C)CC3)CC2)ccc1Nc1ncc(Cl)c(Nc2ccccc2S(=O)(=O)C(C)C)n1,2.95 µM (active)
16,c1ccc(CNc2nc(NCc3ccccc3)c3ccccc3n2)cc1,8.33 µM (active)
17,CCOc1cc(C(=O)N2CCC(N3CCN(C)CC3)CC2)ccc1Nc1ncc2c(n1)N(C1CCCC1)c1ccccc1C(=O)N2C,5.25 µM (active)
18,COc1cc(N2CCN(C)CC2)ccc1Nc1nccc(-c2cn(C)c3cnccc23)n1,6.61 µM (active)
19,CC1(C)O[C@@H]2C[C@H]3[C@@H]4CCC5=CC(=O)C=C[C@]5(C)[C@@]4(F)[C@@H](O)C[C@]3(C)[C@]2(C(=O)CO)O1,inactive
20,c1cc(-c2sc(-c3ccncc3)c(-c3ccncc3)c2-c2ccncc2)ccn1,inactive
